Assay results from PubChem BioAssay AID1745845 (National Center for Advancing Translational Sciences (NCATS), 2022).
Screen size: about 360,000 compounds; about 2,600 (0.72%) were called active. Not shown: some 5% with an inconclusive outcome. The full list was thinned out, with actives kept by preference. A number with no mark means an inactive call. The call rests on the fitted dose curve; in most records, active means well fitted inhibition curve with a large enough effect; inconclusive means small, poorly fitted or top-dose-only effect; inactive means no such curve, though single readings can be large or run the other way.

Test: Primary qHTS for Inhibitors of ATXN expression; further: nearly all actives have a fitted effect of over 55% in size
Details: HEK-293 ATXN2-luciferase reporter, luminescence, 24 h; series mostly up to 57 µM; activity change, negative = inhibition: at the top concentration
Excerpt: University of Utah School of Medicine, Salt Lake City, Utah
Spinocerebellar ataxia type 2 (SCA2) is a multisystem neurodegenerative disease caused by a dominantly acting mutation leading to expansion of a polyQ domain in the ataxin-2 protein (ATXN2). SCA2 patients develop progressive ataxia and later lose function in other neuronal systems. Prominent parkinsonian signs develop in some patients. Like many neurodegenerative disorders, no symptomatic or disease-modifying treatments are known.
The primary objective of the proposed research is to identify compounds inhibiting ATXN2 expression and to test them for efficacy in SCA2 mouse models. We have developed a cell-based assay paired with an in vivo mouse model using identical luciferase expression constructs. This approach takes advantage of an ATXN2-luciferase transgene, with the luciferase gene flanked by the upstream and downstream portions of the ATXN2 gene. Here we describe a 5-7 dose quantitative high thoroughput screen (qHTS) for compounds lowering ATXN2 expression. We screened the NIH Molecular Libraries Small Molecule Repository (MLSMR) and NCGC's mechanistically annotated (MIPE) and drug repurposing (NPC) collections of compounds for lowering expression of an ATXN2-luciferase reporter in HEK-293 cells. The assay is a multiplexed cell viability assay to ensure target reduction in the absence of cytotoxicity. Secondary qHTS assays included a CMV-luciferase reporter expressed in HEK-293 cells as well as a biochemical assay using recombinant luciferase to detect inhibitors of the reporter enzyme. Compounds that inhibit ATXN2 expression but is not cytotoxic were selected for confirmatory and secondary screens.
PROTOCOL TABLE (as described by Inglese J, Shamu CE and Guy RK. 2007)
SEQUENCE No. (e.g., 1, 2, 3, etc.); […] (e.g., Cells, Incubation, Reagent, etc.); VALUE; DESCRIPTION.
1; Cells; 4 uL; white, solid bottom, 1536-well Greiner assay plate.
2; Incubation; 2 hr; 37 degree C in 5% humidified CO2.
3; Compounds; 23 nL; Kalypsis pintool (Wako USA) equipped with a 1536-well pin head.
4; Incubation; 24 hr; 37 degree C in 5% humidified CO2.
5; Reagent; 1 uL; Gly-Phe-7-Amino-4-trifluoromethylcoumarin.
6; Incubation; 30 min; 37 degree C in 5% humidified CO2.
7; Detection; Fluorescence; ViewLux plate reader (PerkinElmer).
8; Reagent; 3 uL; SteadyGlo luciferase solution (Promega).
9; Incubation; 5 min; room temperature.
10; Detection; Luminescence; ViewLux plate reader (PerkinElmer).
NOTES (numbers refer to Sequence numbers above)
1. S2 cells expressing ATXN2-luciferase reporter were suspended in phenol-red free DMEM and dispensed in assay plates using a Multidrop Combi dispenser (Thermo Fisher Scientific).
2. Assay plates were incubated. Evaporation was prevented by covering assay plates with metal lids containing holes to allow gas diffusion.
3. Compounds were added in a dose response manner with the final concentrations of 57, 11.4, 2.28, 0.46, 0.091, 0.018, 0.0037 uM. Vehicle-only plates, with DMSO being pin-transferred to columns 5-48, were inserted uniformly at the beginning and the end of each library to monitor and record any shifts in assay performance.
5. 125 uM Gly-Phe-7-Amino-4-trifluoromethylcoumarin (MP Biomedicals) working concentration was used at a final concentration of 25 uM.
7. To assess cell viability; the assay plates were read using the ViewLux high-throughput CCD imager (PerkinElmer), wherein single end-point fluorescence measurement was acquired (excitation 405/10; emission 540/25 nm).
8. Detection reagent SteadyGlo Luciferase (Promega) was added to the assay plate.
10. Luminescence is then measured on the ViewLux imager equipped with a clear emission filter using a 2 sec exposure. All screening operations were performed on a fully integrated robotic system (Kalypsys) containing one RX-130 and two RX-90 anthropomorphic robotic arms (Staubli).
[…]
On the % scale 0 is the no-effect control and ±100 the full control effect; potency means the concentration at half of the fitted maximal effect.

SMILES | activity change, negative = inhibition | Potency
COc1ccc(C(CCNCc2ccccc2F)c2ccc(F)cc2)cc1 (stereo not given) | -16.3% | 
COc1ccc(OC)c(NC(=O)/C=C/c2ccc(C)o2)c1 | 4.77% | 
O=C(CCl)N(Cc1cccc([N+](=O)[O-])c1)c1cccc(Cl)c1 |  | 2.38 µM (active)
O=C(OCCN1CCOCC1)c1cccnc1Nc1cccc(C(F)(F)F)c1 | -16.6% | 
C[C@]12CCC3=C4CCC(=O)C=C4CC[C@@H]3[C@H]1CC[C@@]2(O)CC#N | 15.3% | 
CCN(CC)CCNC(=O)c1c(C)[nH]c(C=C2C(=O)Nc3ccc(F)cc32)c1C |  | 44.4 µM (active)
COC1C(CO)OC(n2cnc3c(=S)nc(N)[nH]c32)C1O (stereo not given) | -17% | 
Cc1ccc(S(=O)(=O)N2CCc3cc(C(=O)Nc4ccc(Cl)cc4C)ccc32)cc1 | 2.14% | 
Cc1ccc(S(=O)(=O)N(CC(=O)N/N=C/c2ccc(F)cc2)c2cccc3cccnc23)cc1 | -22.9% | 
COc1cc(NS(=O)(=O)c2cccs2)cc(OC)c1 | -1.37% | 
CCOC(=O)C1CCN(c2nc3c(S(=O)(=O)c4ccc(CC)cc4)nnn3c3ccc(Cl)cc23)CC1 | 7.33% | 
Cn1c(=O)nc2n(-c3ccc(Br)cc3)c3cccc(Cl)c3cc-2c1=O | 0.426% | 
CC1=CC(C)(C)Nc2ccc(OC(=O)CN3C(=O)C4CCCCC4C3=O)cc21 (stereo not given) |  | 31.6 µM (active)
CN(C)CCNC(=O)c1ccc(Cl)c2cc3ccccc3nc12 |  | 8.91 µM (active)
CCC(=O)N1CCc2cc(S(=O)(=O)NCCC(=O)Nc3cccc(C)c3C)ccc21 | 10.8% | 
CCCCC(O)(CCCC)C(=O)NN(C(=O)CCl)c1ccccc1 | -25.2% | 
O=C(Nc1ccccc1Cl)/C(Cl)=C(\Cl)S(=O)c1ccccc1 (stereo not given) |  | 3.55 µM (active)
COc1cc(Cl)cn2c(-c3cccc(NC4CNC4)n3)cnc12 | -7.34% | 
COc1ccc(C2CC(c3ccc([N+](=O)[O-])cc3)=NN2C(C)=O)cc1 (stereo not given) | 36.4% | 
Cc1cccc(C(C)C)c1NC(=O)C(NS(=O)(=O)c1cccc2nsnc12)c1ccccc1 (stereo not given) | 1.22% | 
O=C(CSc1nc2c(c(=O)[nH]1)CN(Cc1ccc3c(c1)OCO3)CC2)Nc1cc(F)ccc1F | 15.6% | 
Cc1cc(Nc2ccc(Br)cc2)nc2ccccc12 | -28.1% | 
CN(O)C(=S)c1ccccc1 |  | 3.98 µM (active)
CC(=O)N1CCCc2cc(S(=O)(=O)N3CCCC(C(=O)N4CCN(c5cccc(Cl)c5)CC4)C3)ccc21 (stereo not given) |  | 28.2 µM (active)
C[C@@H]1CCC[C@H](C)N1CCCC(O)(c1ccccc1)c1ccccn1 (stereo not given in full) | -0.369% | 

SMILES | activity change, negative = inhibition | Potency
Cc1cc(N/C=C\C(=O)c2ccc(Cl)c(Cl)c2)no1 | 19% | 
O=C(O)CSc1c2c(nc3cc(C(=O)Nc4cccc(C(F)(F)F)c4)ccc13)CCCC2 | 1.19% | 
COc1cc(/C=N/NC(=O)c2cc(-c3ccccc3C)nc3ccccc23)cc(OC)c1O | 1.95% | 
c1c2c(cc3sc(N4CCCCC4)nc13)OCCO2 |  | 7.94 µM (active)
COc1ccccc1CNC(=O)c1ccccc1NC(=O)c1nsc2ccccc12 | 16.5% | 
COc1ccc(CN2C(=O)CC(Cc3ccc(C)cc3)C2=O)cc1OC (stereo not given) | 4.42% | 
Cc1c2cnn(-c3ccccc3)c(=O)c2c(C)n1C(C)C(=O)Nc1ccc(Br)cc1F (stereo not given) | 4.24% | 
Cc1onc(C(=O)NCc2ccc(F)cc2)c1[N+](=O)[O-] | -8.25% | 
CCCCC[C@H](C)N1C[C@@H](COCc2ccccc2)Oc2cc(N3CC[C@@H](N(C)C)C3)ccc2S1(=O)=O |  | 31.6 µM (active)
CNC(=O)c1ccsc1NC(=O)c1ccc(S(=O)(=O)N2CCOCC2)cc1 | 8.05% | 
O=c1cc(CSc2ncn[nH]2)[nH]c2ccc(F)cc12 | 16% | 
CC(C)(c1ccccc1)c1ccc(OCCN2CCCC2)cc1 | -18.9% | 
O=C(Nc1nnc(-c2ccccc2F)s1)c1ccccc1F | -3.39% | 
Cc1ccc(S(=O)(=O)c2c(Nc3cccc(Cl)c3)sc(C(=O)c3ccc4c(c3)OCO4)c2N)cc1 | -24.7% | 
COc1ccccc1CNC(=O)CS(=O)(=O)c1cccc2nsnc12 | 14.6% | 
CN(Cc1ccccc1)C(=O)c1cccc(C(=O)N(C)Cc2ccccc2)c1 | 6.14% | 
COc1ccc(NC(=O)CSC2=Nc3ccccc3C3=NC(CC(=O)NCc4ccccc4OC)C(=O)N23)cc1Cl (stereo not given) | -5.85% | 
O=C(N/N=C\c1ccc(Br)cc1)c1ccc(Cn2cccn2)o1 | 33.9% | 
Cc1ccccc1CSCCNC(=O)C1CCN(S(=O)(=O)Cc2ccccc2)CC1 | -4.49% | 
O=C(Nc1ccnn1C1CCN(Cc2cccc(OCCO)c2)CC1)C1CCCC1 | 6.2% | 
Cc1ccc(SCC(=O)Nc2ccc3oc(-c4ccccc4C)nc3c2)cc1 | 4.47% | 
COc1ccc(CCNC(=O)CCc2ccccc2O)cc1OC | -8.28% | 
COc1cccc(CN2CCC(C(=O)NC(c3ccc4c(c3)OCO4)c3ccccn3)CC2)c1 (stereo not given) | -4.28% | 
CN(C)S(=O)(=O)c1ccc(Oc2ccc(S(=O)(=O)N(C)C)cc2)cc1 | -15.9% | 
O=C(NCC12CC3CC(CC(C3)C1)C2)c1cc2nc(-c3ccccc3)cc(C(F)(F)F)n2n1 | 12.1% | 
